Values joined by “and” are separate entries in the source; they are usually repeats but may differ in a detail not shown here. Equal values may be shown once. Screen size: about 5,500 compounds; about 2,000 (36%) were called active. About 18% were inconclusive and are not listed. Rule as the data show it: active = normalized growth mostly below about 0.91 (no sharp cut-off); inconclusive = no clear call, values can overlap the other calls; inactive = mostly above about 0.92. The list shows a part of the results.
Experiment: chemical genetic growth profiling, strain panel (AID 1159580);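 also: tested at 20 µM; growth read once vehicle control cultures reached saturation at 30 °C; 1 = growth at the plate median or of vehicle wells; lower values mean less growth of the strain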
Details: S. cerevisiae deletion strains, growth OD

Measured: normalized growth

C=C1C2CC[C@@]3(C)[C@H](c4ccoc4)OC(=O)C[C@]13O[C@H]1CC(=O)C(C)(C)[C@H](C(O)C(=O)OC)[C@@]21C (some centres undefined)
inactive: locus YAL021C, strain ccr4, active compounds read low 1.06 | locus YAL026C, strain drs2, active compounds read low 0.995 | locus YAL030W, strain snc1, active compounds read low 0.995 | locus YBL061C, strain skt5, active compounds read low 0.985 | locus YBR009C, strain hhf1, active compounds read low 1.05 | locus YBR021W, strain FUR4, active compounds read low 0.993 | locus YBR023C, strain chs3, active compounds read low 1.01 | locus YBR171W, strain sec66, active compounds read low 0.994 | locus YBR229C, strain ROT2, active compounds read low 1 | locus YBR231C, strain swc5, active compounds read low 0.993 | locus YBR279W, strain paf1, active compounds read low 1 | locus YCL011C, strain gbp2, active compounds read low 1.02 | locus YCL016C, strain dcc1, active compounds read low 1.01 | locus YCL029C, strain bik1, active compounds read low 1.01 | locus YCL061C, strain MRC1, active compounds read low 1 | locus YCL069W, strain vba3, active compounds read low 0.997 | locus YCR088W, strain abp1, active compounds read low 0.999 | locus YDL005C, strain med2, active compounds read low 0.989 | locus YDL035C, strain GPR1, active compounds read low 1.01 | locus YDL040C, strain nat1, active compounds read low 0.998 | locus YDL074C, strain BRE1, active compounds read low 1.02 | locus YDL101C, strain DUN1, active compounds read low 1.01 | locus YDL134C, strain PPH21, active compounds read low 1.01 | locus YDL185W, strain tfp1, active compounds read low 1.01 | locus YDL192W, strain arf1, active compounds read low 1.01 | locus YDR001C, strain nth1, active compounds read low 1.02 | locus YDR069C, strain doa4, active compounds read low 0.99 | locus YDR101C, strain arx1, active compounds read low 0.994 | locus YDR137W, strain rgp1, active compounds read low 0.959 | locus YDR159W, strain sac3, active compounds read low 0.995 | locus YDR162C, strain NBP2, active compounds read low 1.02 | locus YDR195W, strain ref2 0.961 | locus YDR297W, strain sur2, active compounds read low 1.02 | locus YDR318W, strain mcm21, active compounds read low 1.01 | locus YDR334W, strain swr1, active compounds read low 0.997 | locus YDR335W, strain msn5, active compounds read low 1.01 | locus YDR388W, active compounds read low 1.01 | locus YDR392W, strain spt3, active compounds read low 0.958 | locus YDR502C, strain sam2, active compounds read low 1.02 | locus YEL003W, strain gim4, active compounds read low 1 | locus YEL037C, strain rad23, active compounds read low 1 | locus YEL061C, strain CIN8 (second series), active compounds read low 0.996 | locus YER015W, strain faa2, active compounds read low 1 | locus YER016W, strain bim1, active compounds read low 0.997 | locus YER110C, active compounds read low 1.01 | locus YER111C, strain swi4, active compounds read low 0.994 | locus YER155C, strain BEM2 (second series), active compounds read low 0.983 | locus YER155C, strain BEM2, active compounds read low 0.994 | locus YER167W, strain BCK2, active compounds read low 1.01 | locus YFR010W, strain ubp6, active compounds read low 0.976 | locus YGL078C, strain dbp3, active compounds read low 1.02 | locus YGL086W, strain mad1, active compounds read low 1.01 | locus YGL167C, strain pmr1, active compounds read low 1 | locus YGL173C, strain kem1, active compounds read low 1 | locus YGL227W, strain vid30, active compounds read low 0.991 | locus YGL240W, strain doc1, active compounds read low 0.989 | locus YGL248W, strain PDE1, active compounds read low 1.01 | locus YGL253W, strain hxk2, active compounds read low 0.99 | locus YGR078C, strain PAC10, active compounds read low 1.01 | locus YGR135W, strain pre9, active compounds read low 1.02 | locus YGR252W, strain gcn5, active compounds read low 1.01 | locus YHR013C, strain ard1, active compounds read low 1.01 | locus YHR027C, strain rpn1, active compounds read low 0.991 | locus YHR030C, strain SLT2, active compounds read low 0.963 | locus YHR079C, strain IRE1 (second series), active compounds read low 1.01 | locus YHR079C, strain IRE1, active compounds read low 0.98 | locus YHR094C, strain hxt1, active compounds read low 1.02 | locus YHR129C, strain ARP1, active compounds read low 1 | locus YHR142W, strain chs7, active compounds read low 1.01 | locus YHR200W, strain rpn10, active compounds read low 1.02 | locus YIL066C, strain RNR3, active compounds read low 1.02 | locus YIL073C, strain SPO22, active compounds read low 1.03 | locus YIL125W, strain kgd1, active compounds read low 1 | locus YIR030C, strain dcg1, active compounds read low 1.01 | locus YJL092W, strain hpr5, active compounds read low 1 | locus YJL095W, strain BCK1 (second series), active compounds read low 1.01 | locus YJL095W, strain BCK1, active compounds read low 1.02 and 0.96 | locus YJL115W, strain asf1, active compounds read low 0.995 | locus YJL129C, strain trk1, active compounds read low 0.976 | locus YJL134W, strain LCB3, active compounds read low 1.01 | locus YJL154C, strain vps35, active compounds read low 0.995 | locus YJL164C, strain tpk1, active compounds read low 1.03 | locus YJL166W, strain qcr8, active compounds read low 1.02 | locus YJL168C, strain set2, active compounds read low 1.01 | locus YJL187C, strain SWE1 (second series), active compounds read low 1.01 | locus YJL187C, strain SWE1, active compounds read low 1 | locus YJR043C, strain POL32, active compounds read low 0.999 | locus YJR066W, strain TOR1, active compounds read low 0.932 | locus YJR075W, strain HOC1, active compounds read low 1.01 | locus YKL009W, strain mrt4, active compounds read low 0.992 | locus YKL068W, active compounds read low 1.01 | locus YKL085W, strain MDH1 (second series), active compounds read low 1.01 | locus YKL085W, strain MDH1, active compounds read low 1.01 | locus YKL160W, strain elf1, active compounds read low 1.02 | locus YKL190W, strain CNB1, active compounds read low 1 | locus YKR001C, strain vps1, active compounds read low 1.01 | locus YKR026C, strain gcn3, active compounds read low 0.994 | locus YKR091W, strain srl3, active compounds read low 1 | locus YLL001W, strain dnm1, active compounds read low 0.969 | locus YLL026W, active compounds read low 1 | locus YLL041C, strain sdh2, active compounds read low 1 | locus YLR027C, strain aat2, active compounds read low 0.983 | locus YLR039C, strain RIC1, active compounds read low 1.05 | locus YLR058C, strain SHM2, active compounds read low 1.02 | locus YLR102C, strain apc9, active compounds read low 1.01 | locus YLR113W, strain HOG1, active compounds read low 1.01 | locus YLR221C, strain rsa3, active compounds read low 0.976 | locus YLR258W, strain gsy2, active compounds read low 1.01 | locus YLR262C, strain YPT6 (second series), active compounds read low 1.01 | locus YLR262C, strain YPT6, active compounds read low 1.02 | locus YLR268W, strain sec22, active compounds read low 1 | locus YLR320W, strain mms22, active compounds read low 0.982 | locus YLR342W, strain FKS1 (second series), active compounds read low 0.996 | locus YLR342W, strain FKS1, active compounds read low 0.99 | locus YLR357W, strain rsc2, active compounds read low 0.975 | locus YLR370C, strain arc18, active compounds read low 1.01 | locus YLR371W, strain rom2, active compounds read low 1.02 | locus YLR384C, strain iki3, active compounds read low 0.984 | locus YLR418C, strain cdc73, active compounds read low 1.02 | locus YML016C, strain PPZ1, active compounds read low 1.01 | locus YML032C, strain rad52, active compounds read low 1.01 | locus YML120C, strain ndi1, active compounds read low 1.01 | locus YML124C, strain tub3, active compounds read low 1.01 | locus YMR058W, strain fet3, active compounds read low 0.99 | locus YMR078C, strain ctf18, active compounds read low 1.02 | locus YMR125W, strain sto1, active compounds read low 0.983 | locus YMR129W, active compounds read low 0.998 | locus YMR205C, strain PFK2, active compounds read low 1.03 | locus YMR223W, strain ubp8, active compounds read low 1.01 | locus YMR231W, strain pep5, active compounds read low 0.998 | locus YMR307W, strain GAS1, active compounds read low 1.01 | locus YNL067W, strain RPL9B, active compounds read low 1.01 | locus YNL071W, strain lat1, active compounds read low 1.02 | locus YNL128W, strain TEP1, active compounds read low 1.01 | locus YNL153C, strain GIM3, active compounds read low 1.01 | locus YNL183C, strain NPR1, active compounds read low 0.945 | locus YNL209W, strain ssb2, active compounds read low 1.01 | locus YNL233W, strain BNI4, active compounds read low 1 | locus YNL248C, strain rpa49, active compounds read low 0.959 | locus YNL250W, strain rad50, active compounds read low 1 | locus YNL271C, strain bni1, active compounds read low 1.01 | locus YNL298W, strain CLA4, active compounds read low 1.01 | locus YNL307C, strain MCK1, active compounds read low 1.02 | locus YNL322C, strain KRE1 (second series), active compounds read low 1 | locus YNR049C, strain mso1, active compounds read low 0.995 | locus YNR052C, strain pop2, active compounds read low 1.01 | locus YOL006C, strain TOP1, active compounds read low 1.03 | locus YOL012C, strain htz1 1.49 | locus YOL147C, strain pex11, active compounds read low 1.01 | locus YOR001W, strain rrp6, active compounds read low 0.953 | locus YOR061W, strain CKA2, active compounds read low 1.01 | locus YOR069W, strain VPS5, active compounds read low 1.01 | locus YOR070C, strain gyp1, active compounds read low 0.99 | locus YOR080W, strain dia2, active compounds read low 1 | locus YOR083W, strain WHI5, active compounds read low 1.04 | locus YOR106W, strain vam3, active compounds read low 1.02 | locus YOR136W, strain idh2, active compounds read low 1.01 | locus YOR144C, strain elg1, active compounds read low 1 | locus YOR184W, strain ser1, active compounds read low 1.02 | locus YOR231W, strain MKK1, active compounds read low 0.983 | locus YOR265W, strain rbl2, active compounds read low 1.01 | locus YOR270C, strain vph1, active compounds read low 0.995 | locus YOR290C, strain snf2, active compounds read low 1.03 | locus YOR316C, strain cot1, active compounds read low 1.01 | locus YPL051W, strain arl3, active compounds read low 0.984 | locus YPL078C, strain atp4, active compounds read low 1.02 | locus YPL106C, strain sse1, active compounds read low 1.05 | locus YPL240C, strain hsp82, active compounds read low 0.998 | locus YPL256C, strain CLN2, active compounds read low 0.981 | locus YPR119W, strain clb2, active compounds read low 1.01 | locus YPR141C, strain kar3, active compounds read low 1 | locus YPR163C, strain tif3, active compounds read low 1.01 | locus YPR167C, strain met16, active compounds read low 1.01 | strain wtn01, active compounds read low 1

Source: PubChem BioAssay AID1159580 (chemical genetic matrix, 2015)
